Laboratory results: PubChem BioAssay (NCI)
The panel holds about 79,000 compounds, 15% with a hit somewhere; the sample as a whole holds those more often. Unmarked numbers belong to inactive results. Active and inactive are the calls of the source. Cut-off read from the data, not from the text of the source: active = growth inhibition above about 70%; inactive = the rest.

Assay: NCI Yeast Anticancer Drug Screen. Data for the rad52 strain (AID 147);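 note: 0% = growth of vehicle-treated control cultures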
Conditions: S. cerevisiae rad52 mutant growth inhibition, stronger effect = higher value
Procedure: Growth inhibition of yeast strains with defined genetic alterations is measured as a screen for potential anti-cancer activity. Selected strains with alterations in DNA damage repair or cell cycle control were exposed to compounds and growth inhibition was measured relative to vehicle treated controls. The strain used in this assay is rad52

SMILES	growth inhibition (at 1.2 µM) [%]	growth inhibition (at 3.7 µM) [%]	growth inhibition (at 11.0 µM)	growth inhibition (at 33.0 µM)	growth inhibition (at 100.0 µM)
COc1ccc2sc3cccc(NCCN(C)C)c3c(=O)c2c1	-3	-3	-1%	2%	27%
CC(=O)OCC(=O)C1(O)CCC2C3CCC4CCCCC4(C)C3CCC21C (stereo not given)	-52	-27	21%	55%	83% (active)
OC(c1ccc(F)cc1)(c1ccc(F)cc1)C1CC1	-39	-58	-47%	12%	76% (active)
Cc1ccc(C2C(Cl)C(=O)N2n2cnc3ccccc3c2=O)cc1 (stereo not given)	6	11	8%	9%	-8%
COC1=CC(=O)C2C(C1=O)C(c1ccc(Cl)cc1)[C@@H]2C (stereo not given in full)	12	25	98% (active)	99% (active)	99% (active)
COc1cc(CC2CC(c3ccc4c(c3)OCO4)OC2=O)cc(OC)c1OC (stereo not given)	-1	-1	1%	3%	7%
CNC(=O)OCc1c(COC(=O)NC)c(-c2ccc(Cl)c(Cl)c2)n2c1CCC2	-21	-27	-14%	77% (active)	97% (active)
CN1CCc2ccccc2C1Cc1ccccc1NC(=O)c1sc2ccccc2c1Cl (stereo not given)	-35	-38	-15%	-8%	93% (active)
